In PubChem BioAssay (NCI):
Compounds without any hit were thinned out: in the full panel of roughly 79,000, 15% have a hit. Rule as the data show it: active = growth inhibition above about 70%; inactive = the rest.

Experiments:
[1] = NCI Yeast Anticancer Drug Screen. Data for the rad50 strain (AID 155);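 also: 0% = growth of vehicle-only cultures of the same strain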; conditions: S. cerevisiae rad50 strain growth inhibition; at 50.0 µM; active compounds read high
In short: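 Vehicle-treated cultures provide the reference for the growth inhibition reported for compound-exposed, repair-deficient yeast.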

[2] = NCI Yeast Anticancer Drug Screen. Data for the mec2-1 strain (AID 157); conditions: S. cerevisiae mec2-1 strain, at 50.0 µM, active compounds read high
In short: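 mec2-1 yeast strain, carrying an alteration in DNA damage repair or cell cycle control, was exposed to compounds; growth inhibition was measured relative to vehicle-treated controls.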

[3] = NCI Yeast Anticancer Drug Screen. Data for the sgs1 mgt1 strain (AID 161);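 also: 0% = growth of cultures given vehicle only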; conditions: S. cerevisiae sgs1 mgt1 strain, at 50.0 µM, active compounds read high
In short: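 Percent growth inhibition was derived by comparing compound-exposed mutant yeast with vehicle-exposed cultures. The strain carries alterations in DNA damage repair.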

[4] = NCI Yeast Anticancer Drug Screen. Data for the cln2 rad14 strain (AID 165);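 also: 0% = growth equal to vehicle treated cultures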; conditions: S. cerevisiae cln2 rad14 strain, at 50.0 µM, active compounds read high
In short: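 Yeast carrying cln2 and rad14 alterations (cell cycle control and DNA damage repair) were exposed to compounds. Growth inhibition was measured against vehicle-treated controls.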

[5] = NCI Yeast Anticancer Drug Screen. Data for the bub3 strain (AID 167); conditions: S. cerevisiae bub3 mutant strain, at 50.0 µM, active compounds read high
In short: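 Mutant yeast screening strain plus compound; vehicle-treated cultures serve as the 0% inhibition reference.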

[6] = NCI Yeast Anticancer Drug Screen. Data for the mlh1 rad18 strain (AID 175); conditions: S. cerevisiae mlh1 rad18 strain growth inhibition; at 50.0 µM; active compounds read high
In short: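 Growth inhibition of the yeast strain was measured after compound exposure and expressed relative to vehicle-treated controls. The strain carries defined defects in DNA damage repair.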

Measured: growth inhibition

NC(=O)CCP(=O)(CCC(N)=O)CCC(N)=O
inactive: [1] 3.8% | [2] -2.3% | [3] 1.2% | [4] 0.8% | [5] -2.95% | [6] 2.4%

COC(=O)c1cc(C(=CCC[C@H]2CC[C@@]3(C)C(CCC4C3CC[C@@]3(C)C4CC[C@@H]3C(C)CCCC(C)C)C2)c2cc(Cl)c(O)c(C(=O)OC)c2)cc(Cl)c1O (stereo partly drawn)
inactive: [1] 0% | [2] 4.1% | [3] -10% | [4] 6.6% | [5] 5.15% | [6] -18.4%

CC(N)CCCO (stereo not drawn)
inactive: [1] -5.15% | [2] -5.5% | [3] 0.75% | [4] 10.3% | [5] -2.05% | [6] -2.05%

CC(C)(C)C(=O)N/N=C\c1ccc([N+](=O)[O-])s1
inactive: [1] 13.1% | [2] -7.3% | [3] 20.4% | [4] 38.7% | [5] 13.1% | [6] 40.5%

Cc1cc(C)c(N)c(C)n1
inactive: [1] -14.8% | [2] -9.6% | [3] -22.1% | [4] -1.25% | [5] 1.1% | [6] 11.9%

N#CC(N)=NC1CCC(C2CCC(O)CC2)CC1 (stereo not drawn)
inactive: [1] 6.65% | [2] 2.4% | [3] -6.25% | [4] -1.3% | [5] 16.1% | [6] 10.7%

CCC1=C(C(C)=O)[C@@H]2CCCCC(C(=O)OC)[C@@H]2C1=O (stereo partly drawn)
inactive: [1] -38.7% | [2] -20.3% | [3] -20.8% | [4] 19.7% | [5] 8.65% | [6] -3.7%

O=c1c2cc(Br)ccc2n(C2OC(CO)C(O)C(O)C2O)c(=S)n1-c1ccccc1 (stereo not drawn)
inactive: [1] 30.6% | [2] 28.4% | [3] 31.7% | [4] 34.5% | [5] 50.5% | [6] 24.9%

Cc1cc2c(c(C(=O)NCC(=O)N[C@@H](C)C(=O)OCc3ccccc3)c1)Oc1c(cc(C)cc1C(=O)NCC(=O)N[C@@H](C)C(=O)OCc1ccccc1)S2
inactive: [1] 26.4% | [2] 16.8% | [3] 23.8% | [4] 33% | [5] 19.6% | [6] 33.2%

Cc1cn(C)c2c1-c1oncc1CC2
inactive: [1] -4.3% | [2] -14.7% | [3] 5.4% | [4] -7% | [5] -35.3% | [6] 2.3%

O=C(NC(Cc1ccccc1)C(=O)NC(Cc1c[nH]c2ccccc12)C(=O)O)OCc1ccccc1 (stereo not drawn)
inactive: [1] 1.9% | [2] 7.45% | [3] -3.95% | [4] -7.3% | [5] -3.55% | [6] 12.2%

Cc1c(CCNC(=O)C(F)(F)F)ccc2c1[nH]c1ccccc12
inactive: [1] -3.3% | [2] 3.05% | [3] 11.8% | [4] -41.4% | [5] -2.4% | [6] -5.95%

O=C1OC(c2cccc(C(F)(F)F)c2)c2ccc3ccccc3c21 (stereo not drawn)
inactive: [1] 14.3% | [2] -0.45% | [3] 10.7% | [4] 18.1% | [5] 10.8% | [6] 22.8%

CCOC(=O)c1ccccc1[N+](=O)[O-]
inactive: [1] 22.8% | [2] 23.4% | [3] 8.7% | [4] -11.7% | [5] 6.7% | [6] 18.2%

CC(C)(C)OC1COCCO1 (stereo not drawn)
inactive: [1] 12.1% | [2] -5.35% | [3] 8.35% | [4] 1.3% | [5] 8% | [6] 13.8%

c1ccc(CCOC(c2ccccc2)(c2ccccc2)c2ccccc2)cc1
inactive: [1] -11.2% | [2] -9.25% | [3] 0.3% | [4] -61.6% | [5] -10.4% | [6] -26.2%

CC(=O)NNc1nc(C)c(C(=O)/C=C/c2ccccc2Cl)s1
inactive: [1] 37.5% | [2] 16.1% | [3] 17.4% | [4] 19.4% | [5] 23.1% | [6] 43.5%

O=C(Oc1ccccc1OC(=O)c1ccc(Cl)cc1)c1ccc(Cl)cc1
inactive: [1] 3.15% | [2] 6.4% | [3] 12.7% | [4] 6.7% | [5] -2.65% | [6] 8.6%

CC(N)c1ccc2ccccc2c1O (stereo not drawn)
inactive: [1] -3.95% | [2] -7.05% | [3] 8.8% | [4] -11.2% | [5] -6% | [6] 8.05%

Cc1cc(=O)oc2cc(NC(=O)C(CCCN=C(N)N)NC(=O)OCc3ccccc3)ccc12 (stereo not drawn)
inactive: [1] 26.5% | [2] -17.4% | [3] 23.1% | [4] -2.95% | [5] -4.1% | [6] 7.1%

C=C(C)COC1CCCCO1 (stereo not drawn)
inactive: [1] -3.75% | [2] -15.1% | [3] -36.7% | [4] 14.7% | [5] -42.3% | [6] -39.1%

C=CCN1C(=O)CS/C1=N\NC(=O)c1c(C)nc2sccn12
inactive: [1] -16.3% | [2] -4.15% | [3] -8.95% | [4] -7.4% | [5] -22.8% | [6] -28.4%

CCCCCCCCCCCCCCCC(=O)ON1C(=S)NC(C)(c2ccccc2)C1=S (stereo not drawn)
inactive: [1] -0.65% | [2] 5.45% | [3] 9.15% | [4] -4.05% | [5] 13.4% | [6] -17.6%

CN1CCN(C2CCCc3ccccc3C2O)CC1 (stereo not drawn)
inactive: [1] -0.75% | [2] 13.6% | [3] -15.7% | [4] -25.1% | [5] 1.3% | [6] 0.2%

O=c1/c(=c2\c(=O)c3cccc4cccc2c43)c2cccc3cccc1c32
inactive: [1] -10.2% | [2] 24.9% | [3] -0.4% | [4] -34% | [5] -9.05% | [6] -18.1%

O=C(O)c1ccc(/C=N\N(CCO)C2=NCCN2)cc1
inactive: [1] 0% | [2] -4% | [3] -23.8% | [4] -31.5% | [5] -0.35% | [6] 6.4%

CC/C=N/Nc1ccc([N+](=O)[O-])cc1[N+](=O)[O-]
inactive: [1] 15.6% | [2] -9.1% | [3] 4.6% | [4] 3.3% | [5] 1.6% | [6] 22.6%

O=C(O)c1cc(-c2ccccc2)nc2c(Cl)cc(Cl)cc12
inactive: [1] -12.9% | [2] -28.8% | [3] -1.85% | [4] 9.8% | [5] -16.4% | [6] -3.6%

O=C(O)[C@@H]1CCC(=O)N1C(c1ccc2c(c1)OCO2)c1ccc2c(c1)OCO2
inactive: [1] -52.2% | [2] -18.1% | [3] -31.1% | [4] 4.35% | [5] -15.1% | [6] -24.4%

O=C(CN1CCC(O)(c2ccc(F)cc2)CC1)N1CCN(C/C=C/c2ccccc2)CC1
inactive: [1] 42% | [2] 7.1% | [3] 9.8% | [4] 22.6% | [5] -1.7% | [6] 20.8%

CCC(CC)C(=O)OCCOc1ccccc1
inactive: [1] 0.9% | [2] -0.25% | [3] 3.95% | [4] -20.2% | [5] 19.4% | [6] -1.8%

COc1c(NC(=O)c2ccc([N+](=O)[O-])cc2)cccc1[N+](=O)[O-]
inactive: [1] 0.45% | [2] 14.3% | [3] 5.1% | [4] -0.2% | [5] 32.2% | [6] 20.4%

Nc1ncnc2c1ccn2Cc1c(Cl)cccc1Cl
inactive: [1] 2.05% | [2] -0.2% | [3] 7.1% | [4] -2.75% | [5] 23.9% | [6] 5.4%

COc1ccc(/C=N/NC(=O)NCCNCCO)cc1
inactive: [1] -16.6% | [2] -31.8% | [3] -32.8% | [4] -13.7% | [5] -39.5% | [6] -17.2%

CC1=NN(c2ccccc2)C(=O)/C1=C1\SC(c2ccccc2)(c2ccccc2)c2ccccc21
inactive: [1] -29.4% | [2] 0.9% | [3] 1.8% | [4] 7.95% | [5] 23.2% | [6] -30.4%

Cc1cc(C)c(NC(=O)NC2CCCCC2)cc1C
inactive: [1] 3.95% | [2] -9.3% | [3] 4.15% | [4] -1.6% | [5] 10.2% | [6] 34.9%

O=S(=O)(Cc1cccs1)c1ncc(Br)cn1
inactive: [1] 9.25% | [2] 10.1% | [3] 7.9% | [4] 7.5% | [5] 11.8% | [6] 7.8%

Cc1cc(Cl)ccc1NC(=O)C(=O)C(C(=O)c1ccccc1)C1OC(=O)c2ccccc21 (stereo not drawn)
inactive: [1] 20.9% | [2] -7.45% | [3] 14.2% | [4] 14.6% | [5] -3.25% | [6] -9.75%
